Screening data deposited in PubChem BioAssay by National Center for Advancing Translational Sciences (NCATS).
Hits are enriched below; roughly 2.1% of the tested compounds scored in any of these assays.
FUS yeast rescue: rescues growth of FUS-expressing yeast | S. cerevisiae FUS-expressing, growth rescue, OD600, 24 h | AID 1347120 | Potency, µM (titrated, usually from 76.6 µM), hits mostly activators | actives 0.24% (n = 390,000); also: nearly all actives have a fitted effect of over 55% in size
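Galactose (2%) drives FUS expression in yeast precultured in raffinose; seeding density OD 0.005. Test compounds incubated 24hr at 30C and 99% humidity before absorbance at 600 nm was measured.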
Abeta rescue: A-beta toxicity reversal in yeast; yeast expressing A-beta42, growth rescue, OD600, 48 h; response scale: 0% DMSO, 100% iron-clioquinol control; Potency, µM (highest dose often 46.1 µM), actives largely listed as activators; actives 0.063% (n = 410,000); AID 1347071; also: nearly all actives have a fitted effect of over 55% in size
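Yeast A-beta toxicity model in growth medium with pinned compounds, 48 h at 30 C; growth read as absorbance at 600 nm. Normalized to FeCl3/clioquinol equimolar mix (positive) and DMSO (negative).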
TDP-43 yeast inh: inhibitors of TDP-43 toxicity in yeast; AID 652104; TDP-43 expressing yeast growth rescue, BacTiter-Glo, 24 h; Potency, µM (highest dose often 46.1 µM), usual class: activators; actives 1.8% (n = 410,000); also: nearly all actives have a fitted effect of over 50% in size
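In this qHTS, compounds that restore growth of yeast expressing TDP-43 appear as activators. Cells (OD600=0.02, galactose medium, raffinose-pregrown) are incubated with compound 24 hr at 30 deg C and growth is quantified by BacTiter-Glo.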
aSyn yeast inh: rescues yeast growth from alpha-synuclein toxicity. Yeast expressing alpha-synuclein, growth rescue, BacTiter-Glo, 24 h. Potency, µM (doses to about 46.1 µM), actives largely listed as activators. actives 0.14% (n = 370,000). AID 652106; also: nearly all actives have a fitted effect of over 65% in size
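Rescue of yeast growth: cells expressing toxic alpha-synuclein, induced in galactose at OD600 0.02, incubated with compound 24 h at 30 C. ATP luminescence quantified growth; inhibitors of toxicity appear as activators.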
Numbers stand for hits; . = inactive; ? = inconclusive; / = no result given; ! = not confirmed by another sample; [ ] = remark or other dose. Calls follow the shape of the dose curve; as a rule, active = well fitted curve in the direction sought with a large enough effect; inconclusive = small, poorly fitted or top-dose-only effect, or another doubt; inactive = no such curve, though single readings can be large; an effect the other way counts as inactive or inconclusive.

SMILES	FUS yeast rescue	Abeta rescue	TDP-43 yeast inh	aSyn yeast inh
Cc1cc(C)c(NC(=O)/C=C\C(=O)O)c(Cl)c1	.	.	13µM	.
CC(=O)Nc1ccc(CN2C(=O)C(Cc3ccccc3)ON=C2c2ncccc2C)cc1 (configuration not stated)	.	.	.	.
O=S(=O)(NCC(c1ccco1)S(=O)(=O)c1cccs1)c1ccc(F)c(C(F)(F)F)c1 (configuration not stated)	.	.	0.89µM	/
Cc1ccc(N2C(=O)[C@@H]3CSC(c4ccc(F)cc4)N3C2=O)cc1 (some centres not stated)	.	.	?	/
Cc1nc2c(OCCOc3ccc(F)cc3)cccn2c1N(C)C(=O)CCC1CCCC1	.	.	.	.
COc1ccc(-c2nc(CSCC(=O)N3CCN(C)CC3)c(C)o2)cc1OC	.	.	.	.
CN1C(=O)C2(Nc3ccccc3-c3nc4ccccc4n32)c2ccccc21 (configuration not stated)	50.1µM	.	.	.
C(=C\c1ccnc2ccccc12)/c1cc2c3c(c1)CCCN3CCC2	/	/	/	.
S=C(NC1CCCCC1)NC1CC2C=CC1C2 (configuration not stated)	.	11µM	.[1.82 µM]	.
COc1cc(C(O)c2nc(/C=C/c3ccccc3)cs2)ccc1F (configuration not stated)	.	.	22.4µM	.
COc1ccc(CCNc2ncnc3c2cnn3-c2cc(Cl)ccc2C)cc1	.	.	20µM	/
CCCCCCCCNC(=O)C1CSCCS(=O)(=O)N1Cc1ccccc1 (configuration not stated)	.	/	/	/
Cc1cccc(C)c1Cn1c(C)c(C(=O)NCc2ccc([N+](=O)[O-])cc2)sc1=O	?	.	11µM	.
Cc1ccc(NC(=O)C2CCCN2S(=O)(=O)c2cccc3nsnc23)c(Br)c1 (configuration not stated)	.	.	20µM	/
Cc1cc(C)c(NC(=O)c2sc3nc4c(cc3c2N)C(=O)CC(C)(C)C4)c(C)c1	?	.	20µM	.
O=C(Cc1ccc(OCc2ccccc2)cc1)NO	/	/	/	.
CCOC(=O)c1c(CSc2ccccc2)oc2ccc(O)cc12	.	.	20µM	.
COC(=O)CNC(=O)[C@H](Cc1ccccc1)NC1(C(=O)NCCc2c[nH]c3ccccc23)CCCCC1	.	/	/	/
O=C(COC(=O)Cc1ccccc1F)Nc1ccc(SC(F)F)cc1	.	.	10µM	.
COc1ccc(-n2nc(C(=O)NCC(=O)N3CC(C)CC(C)C3)c3ccccc3c2=O)cc1 (configuration not stated)	.	.	14µM	.
CCN(Cc1ccc(Cl)s1)C(=O)c1cccc(OCc2c(C)noc2C)c1	/	.	35.5µM	.
CCOC(=O)N/N=C/c1ccc(Oc2ccccc2)cc1	.	?	18µM	.
CCOC(=O)c1cnc2ccc(OCC)cc2c1N1CCN(c2cccc(Cl)c2)CC1	?	.	20µM	/
CC#CCCCC(=O)Nc1cc(OC)nc(OC)n1	.	.	14µM	.
O=C1C2C3C=CC(C3)C2C(=O)N1CNc1ccccc1 (configuration not stated)	/	.	?	.
SMILES	FUS yeast rescue	Abeta rescue	TDP-43 yeast inh	aSyn yeast inh
CCN(C(=O)[C@@H]1CCCN1C(=O)c1cccs1)c1nc2cc(Cl)ccc2s1	.	.	13µM	.
COc1ccc(CCNC(=O)c2oc3ccc(OC)cc3c2C)cc1	.	.	3.98µM	.
O=C(c1ccc2c(c1)CCN2S(=O)(=O)c1ccccc1)N1CCN(c2ccc(F)cc2)CC1	17.8µM!	.	?	.
N#C/C=C1\n2c(nc3ccccc32)OC12CCCCC2	.	.	16µM	.
Nc1nc(NCc2ccc(Cl)cc2Cl)c2[nH]cnc2n1	/	/	/	.
CCCCN(C)C(=O)c1ccc2c(c1)N(Cc1cccc(Cl)c1)C(=O)c1ccccc1S2=O (configuration not stated)	?	.	.	/
O=C(Nc1ccccc1-c1ccccc1)c1cnccn1	.	.	18µM	.
O=S(=O)(c1sccc1Br)n1c(CN2CCOCC2)nc2ccccc21	.	/	/	/
CC(=O)Nc1ccc(N/C=C/C(=O)c2ccccc2)cc1	.	.	13µM	.
C[C@@H]1CCN(C2CC2)S(=O)(=O)c2c(cccc2N2CCC[C@@H]2CO)O1	.	/	/	/
O=C(NC1CCCCN(Cc2cccc(Cl)c2)C1=O)c1ccccn1 (configuration not stated)	.	/	/	/
CCC(C)[C@H](NC(=O)OC(C)(C)C)C(=O)N/N=C/C1=Cc2ccccc2OC1 (some centres not stated)	28.2µM	.	.	.
COc1ccccc1CCNC(=O)C(C)Sc1nc(-c2ccccc2)cc(C(F)(F)F)n1 (configuration not stated)	.	.	.	/
Fc1ccc(Nc2nc3ccccc3n3cnnc23)c(F)c1	.	.	8.91µM	/
CCCCCn1c(=O)c2ccccc2n2c(=S)[nH]nc12	.	.	11µM	.
COC(=O)c1ccc(CSc2nc(C(F)F)cc(C)c2C#N)o1	.	.	11µM	.
CCOC(=O)N1CCC(N(CCN(C)C)C(=S)Nc2cccc(C)c2)CC1	.	.	.	.
Cc1ccc(S(=O)(=O)N2CCN(c3nc(-c4ncccn4)nc4ccccc34)CC2)cc1	/	/	/	.
COc1cccc(NC(C)C(=O)Nc2cc([N+](=O)[O-])ccc2Cl)c1 (configuration not stated)	.	.	11.2µM	.
O=C(NCCc1csc(-c2ccc(F)cc2)n1)c1ccc(Br)o1	.	.	?	/
O=C1C=C(c2ccc(Oc3ccccc3)cc2)C[C@@H](c2ccc3c(c2)OCO3)C1	.	.	.	.
O=C(NCCc1csc(-c2ccccc2)n1)c1c(F)cccc1Cl	.	.	13µM	.
O=C(c1c[nH]c(C(=O)C(Cl)(Cl)Cl)c1)c1ccccc1F	.	.	10µM	.
CC(C)C[C@H]1COc2cccc(F)c2S(=O)(=O)N1C	.	/	/	/
CC1Cc2ccccc2C[N+]1(C)CC(=O)c1ccc(I)cc1 (configuration not stated)	/	/	/	.
SMILES	FUS yeast rescue	Abeta rescue	TDP-43 yeast inh	aSyn yeast inh
COc1ccc(-c2csc(C(O)c3ccc(F)c(OC)c3)n2)cn1 (configuration not stated)	.	.	35.5µM	.
O=C(CSc1nc(=O)[nH]c2c1CCC2)NCc1ccc(Cl)cc1	.	.	.	/
O=C(COC(=O)/C=C/c1ccc(Cl)cc1)NCCc1ccccc1	.	.	.	.
Cc1nc(CS(=O)(=O)c2ccccc2)cc(Sc2ccccc2Cl)n1	.	.[9.22 µM]	32µM	.
C[C@@H]1CC(=O)NN=C1c1ccc(NN=C(C#N)C#N)cc1	.	/	/	/
Cc1ccc(-n2nc(CO)c(C(=O)NCc3cccnc3)n2)cc1C	.	.	.	/
CO/N=C/c1ccc(Sc2ccccc2)c([N+](=O)[O-])c1	.	.	.	.
CCCC(=O)OC12CCCN(C1)/C(=C/c1cccc(Cl)c1)C2 (configuration not stated)	.	/	/	/
COc1ccccc1C(=O)Nc1ccc(C(=O)OCc2cc(=O)n3c4c(sc3n2)CCCC4)cc1	.	.	.	/
O/N=C/c1ccc(OCc2ccccc2)c(Cl)c1	.	.	22µM	.
Cc1ccc(CCNC(=O)CCCn2c(=O)c3ccccc3n(CC(=O)Nc3cc(Cl)ccc3C)c2=O)cc1	.	.	.	/
O=C(OCC#CCSc1nnc(-c2cccc3ccccc23)o1)c1ccc(Cl)c(C(F)(F)F)c1	.	/	/	/
